We go through 14 molecules from the supplement of paper PMC6522484.

The test system of experiment [1] is DLD1. The experiment is described as follows: cell viability (CellTiter-Glo) relative to plate median (fraction of plate median); higher = more viable cells. Particulars: 5 µM; treatment time 24 h; reporter: 7TFP. In outline:
(§1)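 On parallel plates, a Tecan F500 reader recorded either firefly luciferase or CellTiterGlo luminescence. The plates held colorectal cancer cells stably transduced with lentiviral TCF/Wnt firefly luciferase reporters (7TFP or TCF4/Wnt), seeded in 384-well format and treated 24 h later with library compounds at a final 5 µM for 24 h. Per-well signals were normalised to the plate median (webcellHTS2, additive, no log transformation), and two independent replicates were averaged.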

The test system of another experiment is HCT116. The experiment is described as above. The conditions noted are these: 5 µM; treatment time 24 h; reporter: TCF4/Wnt. In outline:
as §1

Experiment [2] has as its system SW480. The experiment is described as above. Particulars: 5 µM; treatment time 24 h; reporter: 7TFP. In outline:
as §1

For experiment [3], the system named is DLD1. The experiment in a line: TCF/Wnt firefly luciferase reporter signal relative to plate median (fraction of plate median); higher = higher Wnt reporter signal. The conditions noted are these: 5 µM; treatment time 24 h; reporter: 7TFP. In outline:
as §1
Background: Reporter assays use an easily measured gene product as a stand-in for the process of interest.

In experiment [4] the test system is SW480. The description is as above. The conditions noted are these: 5 µM; treatment time 24 h; reporter: 7TFP. The gist of the method: as §1

± gives the standard deviation of the averaged measurements.

Turning to `COC(=O)C[C@H]1C2(C)CC34OC5(C)O[C@@]6([C@H](OC(C)=O)C(OC(C)=O)[C@]7(C)C(/C(=C(/O)C(C)C)C(=O)O[C@H]7c7ccoc7)[C@@]6(O5)[C@H](OC(C)=O)[C@@]3(O)C2OC(=O)C(C)C)[C@]14C` (stereo not given in full), the cell viability worked out at 1.02 ± 0.021 in the experiment on DLD1 [1], 0.959 ± 0.1 with HCT116 and 1.01 ± 0.021 in the experiment with SW480 [2]. Besides, the “TCF/Wnt firefly luciferase reporter signal” value with DLD1 [3] worked out at 1.05 ± 0.14; with SW480 [4], 1.08.

Take `C=C[C@H]1CN2CC[C@H]1C[C@H]2[C@H](O)c1ccnc2ccc(OC)cc12`: the values for the cell viability in the experiment with DLD1 [1], with HCT116 and in the experiment with SW480 [2] were 1.11 ± 0.035, 1.06 ± 0.021 and 1.07 ± 0.092, respectively. Further, the figures for the “TCF/Wnt firefly luciferase reporter signal” value in the experiment on DLD1 [3] and in the experiment with SW480 [4] were 1.205 ± 0.0071 and 0.983 ± 0.11, respectively.

Take `COCCc1ccc(OCC(O)CNC(C)C)cc1` (stereo not given): the figures for the cell viability in the experiment on DLD1 [1], in the experiment on HCT116 and with SW480 [2] were 1.14 ± 0.057, 0.959 ± 0.025 and 1.01 ± 0.018, respectively. The figures for the “TCF/Wnt firefly luciferase reporter signal” value in the experiment with DLD1 [3] and in the experiment on SW480 [4] were 1.14 ± 0.042 and 1.055 ± 0.0071, respectively.

With `O=c1c(O)c(-c2ccccc2)oc2cccc(O)c12`, the cell viability worked out at 1.03 ± 0.014 in the experiment with DLD1 [1], 1.02 ± 0.044 with HCT116 and 1.01 ± 0.045 in the experiment on SW480 [2]. The “TCF/Wnt firefly luciferase reporter signal” value in the experiment with DLD1 [3] came to 1.07; in the experiment with SW480 [4], 0.969 ± 0.021.

As to `CC(NCCC(c1ccccc1)c1ccccc1)c1ccccc1` (stereo not given), the cell viability came to 0.982 ± 0.04 in the experiment on DLD1 [1], 1.02 ± 0.021 with HCT116 and 1 ± 0.051 with SW480 [2]. Also, the “TCF/Wnt firefly luciferase reporter signal” value in the experiment on DLD1 [3] was 0.9435 ± 0.0035; in the experiment with SW480 [4], 0.92 ± 0.015.

Turning to `CC1(C)C[C@@H]2C(=O)CC[C@H]3O[C@]3(C)CC[C@H]21`, the figures for the cell viability with DLD1 [1], in the experiment on HCT116 and in the experiment on SW480 [2] were 1.09 ± 0.057, 1.01 ± 0.073 and 1.02, respectively. In addition, the “TCF/Wnt firefly luciferase reporter signal” value in the experiment with DLD1 [3] stood at 1.03 ± 0.047; in the experiment with SW480 [4] it was 0.985 ± 0.036.

For `COc1cc(O)c(C(=O)/C=C/c2ccc(OC)c(O)c2)c(OC)c1`, the cell viability is 1.06 ± 0.098 in the experiment with DLD1 [1], 0.975 ± 0.093 in the experiment on HCT116 and 1.1 ± 0.042 with SW480 [2]. Further, the “TCF/Wnt firefly luciferase reporter signal” value with DLD1 [3] came to 0.975 ± 0.064; in the experiment with SW480 [4] it was 0.8395 ± 0.00071.

Consider `CC[C@H](C)C(=O)O[C@H]1C[C@@H](C)C=C2C=C[C@H](C)[C@H](CC[C@@H]3C[C@@H](O)CC(=O)O3)[C@H]21` [Mevinolin, Lovastatin], for which the cell viability with DLD1 [1] was 0.966 ± 0.1; in the experiment on HCT116, 0.931 ± 0.048; with SW480 [2], 0.942 ± 0.017. The figures for the “TCF/Wnt firefly luciferase reporter signal” value with DLD1 [3] and with SW480 [4] were 0.836 ± 0.26 and 0.943 ± 0.029, respectively.

Consider `O=c1ccn([C@@H]2O[C@H](COP(=O)(O)OP(=O)(O)OP(=O)(O)O)[C@@H](O)[C@H]2O)c(=O)[nH]1`, for which the cell viability with DLD1 [1] was found to be 0.986 ± 0.091; with HCT116, 0.89 ± 0.016; in the experiment with SW480 [2], 1.04 ± 0.064. Moreover, the “TCF/Wnt firefly luciferase reporter signal” value with DLD1 [3] came to 0.921 ± 0.27; in the experiment with SW480 [4] it was 0.958 ± 0.14.

Take `C1CCN2C[C@@H]3C[C@@H](CN4CCCC[C@@H]34)[C@H]2C1`: the cell viability amounted to 1.08 ± 0.12 with DLD1 [1], 1.04 ± 0.021 in the experiment with HCT116 and 1.05 ± 0.021 in the experiment on SW480 [2]. Further, the “TCF/Wnt firefly luciferase reporter signal” value is 1.16 in the experiment on DLD1 [3] and 0.948 ± 0.053 with SW480 [4].

Turning to `O=c1[nH]cnc2c1ncn2[C@@H]1O[C@H](CO)[C@@H](O)[C@H]1O`, the cell viability in the experiment with DLD1 [1] was determined as 1.09 ± 0.085; in the experiment with HCT116, 1.05; with SW480 [2] it was 0.976 ± 0.028. Also, the entries for the “TCF/Wnt firefly luciferase reporter signal” value with DLD1 [3] and in the experiment on SW480 [4] were 0.975 ± 0.093 and 0.969 ± 0.1, respectively.

As for `O=CNc1ccccc1C(=O)O` [N-Formylanthranilic acid], the cell viability in the experiment on DLD1 [1] was 0.936 ± 0.018; with HCT116 it was 1.02 ± 0.021; in the experiment with SW480 [2], 0.92 ± 0.088. The results for the “TCF/Wnt firefly luciferase reporter signal” value in the experiment with DLD1 [3] and in the experiment with SW480 [4] were 0.954 ± 0.12 and 0.689 ± 0.13, respectively.

As for `Nc1nc(F)nc2c1ncn2[C@@H]1O[C@H](COP(=O)(O)O)[C@@H](O)[C@@H]1O`, the figures for the cell viability in the experiment with DLD1 [1], in the experiment with HCT116 and in the experiment with SW480 [2] were 0.987 ± 0.061, 0.942 ± 0.019 and 0.972 ± 0.054, respectively. In addition, the “TCF/Wnt firefly luciferase reporter signal” value was found to be 0.926 ± 0.018 with DLD1 [3] and 1.04 ± 0.021 with SW480 [4].

Regarding `CO/N=C(\C(=O)N[C@@H]1C(=O)N2C(C(=O)OC(C)OC(C)=O)=C(COC(N)=O)CS[C@H]12)c1ccco1` (stereo not given in full), the cell viability was 1.03 in the experiment with DLD1 [1], 1.05 ± 0.079 with HCT116 and 0.9685 ± 0.005 in the experiment with SW480 [2]. The “TCF/Wnt firefly luciferase reporter signal” value in the experiment on DLD1 [3] was 0.981 ± 0.027; in the experiment with SW480 [4] it was 1.
